# Experimental data as given in PubChem BioAssay (NCATS).
# Records with an inconclusive call do not appear. Calls of active or inactive are those of the source. The call rests on the fitted dose curve; in most records, active means well fitted inhibition curve with a large enough effect; inconclusive means small, poorly fitted or top-dose-only effect; inactive means no such curve, though single readings can be large or run the other way.
# Assay: qHTS assay for measurement of the activity of small molecule inhibitors on Zika virus induced Caspase-3 activity in human iPSC derived neural progenitor cells (hNPCs) (AID 1224857); further: nearly all actives have a fitted effect of over 65% in size
# Conditions: hNPCs ZIKV-induced caspase-3/7, Caspase-Glo luminescence, 6 h; series mostly up to 45.7 µM; activity change, negative = inhibition: at the top concentration
# Excerpt: National Center for Advancing Translational Sciences [NCATS]
# Johns Hopkins University School of Medicine
# Increase in the Caspase-3 activity indicates an activation of apoptosis cell death pathway caused by Zika virus infection in certain types of neuronal cells including human neural progenitor cells (hNPCs), astrocytes, and astrocytoma cell line (SNB-19). This cell-based caspase-3 activity assay measures the increased caspase-3 activity in the human iPSC derived neural progenitor cells (hNPCs) after a 6-hour Zika virus infection with a luminescence readout. A decrease in the luminescence signal in this assay by small molecule treatment indicates an inhibitory effect of that small molecule on the Zika virus induced caspase-3 activity that may correlate with its effect on reduction of Zika virus caused cell death.
# The medium for hNPCs consists of DMEM/F12, N2 supplement (ThermoFisher, Cat.# 17502048), NEAA (ThermoFisher, Cat. # 11140050), 2 ug/ml heparin, 2 uM cyclopamine, and B27 (ThermoFisher, Cat. # 17504044). A Caspase-Glo 3/7 assay kit (catalog number G8092; Promega, Madison, WI) was used to detect caspase-3 activity induced by Zika virus infection in human cells. The reagent mixture was reconstituted as described in the protocol from the manufacturer. Polystyrene tissue culture treated and PDL coated white plates were obtained from Greiner Bio-One (Monroe, NC). Cells were seeded in 384- or 1536-well assay plates and cultured at 37 C with 5% CO2 for 16 to 20 hours. The typical cell seeding density in the 1536-well plate assay is 350 cells/well in 3 ul medium for hNPCs in tissue culture treated plates. Compounds were added to cells and incubated for one hour before addition of ZIKV solution to cells (2 FFU/cell). After incubation at 37 C with 5% CO2 for 6 hours, the reagent mixture of Caspase-Glo 3/7 assay kit was added to each well, followed by incubation at room temperature for 30 minutes. The luminescence intensity of the assay plates was measured using a ViewLux plate reader (PerkinElmer). Data were normalized by using the cell-containing wells without ZIKV as a negative control (0% induction of caspase 3/7 activity) and wells containing ZIKV infected cells (Caspase-3 activity induced) as a positive control (100% induction of caspase 3 activity). The percentage inhibitions of the increased Caspase-3 activity by small molecule inhibitors were then calculated.
# Potency means the concentration at half of the fitted maximal effect.
SMILES,"activity change, negative = inhibition",Potency
O=C(O)c1ccccc1C(=O)Nc1ccc(-c2ccccc2)cc1,-26.2% (inactive),
O=C1NC(=O)C(=Cc2ccc3nccnc3c2)S1,,14.4 µM (active)
CCn1c(C(=O)N(C2CC2)C2CC2)cc2c3c(ncn3C)c(Nc3cc(C)n(C)n3)nc21,22.5% (inactive),
COc1ccc(-n2c(C)c([N+](=O)[O-])c3ccc(O)cc32)cc1,2.24% (inactive),
O=c1cc(CN2CCOCC2)occ1OCCCCCSc1ccnc2cc(C(F)(F)F)ccc12,87.6% (inactive),
Clc1ccc(-c2nc3sccn3c2C=NOCc2ccc(Cl)c(Cl)c2)cc1,-8.13% (inactive),
COCCOc1nc(-c2ccc(Cl)c(Cl)c2)n(-c2ccc(NC(=O)CCl)cc2)n1,66.7% (inactive),
c1cc(-c2sc(-c3ccncc3)c(-c3ccncc3)c2-c2ccncc2)ccn1,-6.82% (inactive),
CC(=O)N[C@@H](CS)C(=O)O,,inactive
Clc1ccc(Cn2c(CN3CCCC3)nc3ccccc32)cc1,,inactive
Nc1ncnc2c1ncn2[C@@H]1O[C@H](COP(=O)(O)OP(=O)(O)OP(=O)(O)OP(=O)(O)OC[C@@H]2O[C@H](n3cnc4c(N)ncnc43)[C@@H](O)C2O)C(O)[C@H]1O (stereo not given in full),-9.58% (inactive),
O=C(Nc1ccccc1-c1cn2c(CN3CCNCC3)csc2n1)c1cnc2ccccc2n1,,18.7 µM (active)
COC(=O)N[C@H](C(=O)N1CCC[C@@H]1c1ncc(-c2ccc(-c3ccc(-c4cnc([C@@H]5CCCN5C(=O)[C@@H](NC(=O)OC)C(C)C)[nH]4)cc3)cc2)[nH]1)C(C)C,5.42% (inactive),
CC(=O)OC1C(C)OC(Oc2c(-c3ccc(O)cc3)oc3cc(O)cc(O)c3c2=O)C(O)C1OC(C)=O (stereo not given),-5.01% (inactive),
Nc1ncnc2c1nc(Cl)n2[C@@H]1O[C@H](CO)[C@@H](O)[C@@H]1O,27.4% (inactive),
O=c1[nH]cnc2c1ncn2[C@H]1CC[C@@H](CO)O1,10.4% (inactive),
NC1=N[C@@]2(c3cc(NC(=O)c4ccc(F)cn4)ccc3F)COC[C@@H]2CS1,14.8% (inactive),
Cc1ccc([C@@H]2O[C@H](CO)[C@@H](O)[C@H](O)[C@@H]2O)cc1Cc1ccc(-c2ccc(F)cc2)s1,14.6% (inactive),
NC[C@@H]1O[C@@H](O[C@H]2[C@@H](O)[C@H](O[C@@H]3[C@@H](O)[C@@H](N)C[C@H](N)[C@H]3O[C@H]3O[C@H](CN)[C@@H](O)[C@@H](O)[C@H]3N)O[C@H]2CO)[C@H](N)[C@@H](O)[C@@H]1O,65.1% (inactive),
COc1ccc(-c2coc3cc(O)ccc3c2=O)cc1,,18.7 µM (active)

SMILES,"activity change, negative = inhibition",Potency
NC(=O)NN=Cc1ccc([N+](=O)[O-])o1,-26.5% (inactive),
CC(C)NCC(O)COc1cccc2[nH]ccc12 (stereo not given),,inactive
COc1cc2ncnc(-n3nc(-c4ccccn4)nc3N)c2cc1OC,34.9% (inactive),
CCN(CC)C(=O)c1ccc(O)c(OC)c1,,inactive
NC(=O)c1cccc2[nH]c(-c3ccc([C@H]4CCCN4)cc3F)nc12,,18.7 µM (active)
CC(C)(C)OC(=O)N[C@H]1CCCCCC=C[C@@H]2C[C@@]2(C(=O)NS(=O)(=O)C2CC2)NC(=O)[C@@H]2C[C@@H](OC(=O)N3Cc4cccc(F)c4C3)CN2C1=O,28.6% (inactive),
C[C@]12CCC3c4ccc(O)cc4CCC3C1CCC2=O (stereo not given in full),-12.2% (inactive),
OC[C@H]1O[C@@H](Oc2cc(O)cc(C=Cc3ccc(O)cc3)c2)[C@H](O)[C@@H](O)[C@H]1O,-12.2% (inactive),
O=C(NCCN1CCOCC1)c1ccc(Cl)cc1,,inactive
NC1CCC(Nc2nc(Nc3ccc(C(=O)N4CCCCC4)cc3)c3ncn(-c4cccc(F)c4)c3n2)CC1 (stereo not given),,16.6 µM (active)
CCCCC1C(=O)N(c2ccccc2)N(c2ccccc2)C1=O,,inactive
O=C(Nc1cccc(Br)c1)c1cccc(S(=O)(=O)N2CCCCCC2)c1,-11.1% (inactive),
COc1cc2nc(-c3ccc(N4CCN(C)CC4)cc3)nc(NCCN3CCOCC3)c2cc1OC,,5.9 µM (active)
N#Cc1ccc(NC(=O)Nc2ccccc2Br)c2n[nH]nc12,-8% (inactive),
CC1CCC(C(=O)N(c2cc(C#CC(C)(C)C)sc2C(=O)O)C2CCC(O)CC2)CC1 (stereo not given),10.1% (inactive),
CN(C)CCC(c1ccccc1)c1ccccn1 (stereo not given),,inactive
COc1ccc2cccc(CCNC(C)=O)c2c1,-8.98% (inactive),
Cc1ccc(C(C)(O)c2nc3ccccc3s2)c(C)c1 (stereo not given),55.1% (inactive),
O=C(Nc1ccccc1Br)N[C@@H]1CCN(c2ccc(C(F)(F)F)cn2)C1,31.7% (inactive),
NC(N)=Nc1nc(CSCC/C(N)=N/S(N)(=O)=O)cs1,,inactive
